ssDAF-12 act = S. stercoralis DAF-12 nuclear receptor activators, primary screen, cell-based, luminescence, HEK293, GRIP1 co-expression, lit1-tk-luc; AID 652126, 2013; activation, % at 6.8 µM; actives 1% (n = 370,000); HEK293 ssDAF-12/GRIP1 lit1-tk-luc reporter; % of 3 µM dafachronic acid response;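 active means activation above the mean over all tested compounds plus 3 SD, cut at about 0.9% in these data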;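 further: 0% = DMSO-only wells and 100% = 3 µM delta7-dafachronic acid wells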
hgDAF-12 ag = H. glycines DAF-12 receptor agonists, primary screen, cell-based, luminescence, HEK293, GAL4 fusion, UAS-luciferase; activation, % at 6.8 µM; HEK293 GAL4-hgDAF12 UAS-luciferase reporter, agonist luminescence; normalized to butyrate control; actives 1.8% (n = 370,000); Nuclear hormone receptor DAF-12 (Heterodera glycines), GAL4 fusion; AID 687014, 2013;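 active means activation above a cutoff set at the mean of all screened compounds plus 3 SD, cut at about 10% in these data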;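 further: 0% = DMSO wells and 100% = sodium butyrate wells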
DAX1 inh-1 = DAX1 (NR0B1) inhibitors on StAR promoter, primary screen, cell-based, luminescence, SF-1 (NR5A1), full-length DAX-1; HEK293T StAR-luciferase reporter, SF-1/DAX-1 repression relief; inhibition, % at 6.8 µM; actives 1.1% (n = 370,000);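 active means inhibition above the mean over all tested compounds plus 3 SD, cut at about 3.6% in these data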;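 further: 0% = DAX-1 cells with DMSO and 100% = cells lacking DAX-1 with DMSO; higher inhibition means more luminescence from relief of DAX-1 repression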
Rev-erbA mod = modulators of Rev-erb alpha DNA binding, primary screen, biochemical, FITC-DNA, fluorescence polarization, uHTS; Nuclear receptor subfamily 1 group D member 1 (Homo sapiens), P20393; Rev-erbα–FITC-DNA binding, 90 min; activity, % at 10 µM; actives 0.79% (n = 370,000);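 active means activity above about 14%, limit read from the data; passing the limit was not always enough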;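 further: 0% = DMSO wells with 35 nM protein and 100% = DMSO wells with 750 nM protein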
Target sequence (P20393 whole entry, looked up): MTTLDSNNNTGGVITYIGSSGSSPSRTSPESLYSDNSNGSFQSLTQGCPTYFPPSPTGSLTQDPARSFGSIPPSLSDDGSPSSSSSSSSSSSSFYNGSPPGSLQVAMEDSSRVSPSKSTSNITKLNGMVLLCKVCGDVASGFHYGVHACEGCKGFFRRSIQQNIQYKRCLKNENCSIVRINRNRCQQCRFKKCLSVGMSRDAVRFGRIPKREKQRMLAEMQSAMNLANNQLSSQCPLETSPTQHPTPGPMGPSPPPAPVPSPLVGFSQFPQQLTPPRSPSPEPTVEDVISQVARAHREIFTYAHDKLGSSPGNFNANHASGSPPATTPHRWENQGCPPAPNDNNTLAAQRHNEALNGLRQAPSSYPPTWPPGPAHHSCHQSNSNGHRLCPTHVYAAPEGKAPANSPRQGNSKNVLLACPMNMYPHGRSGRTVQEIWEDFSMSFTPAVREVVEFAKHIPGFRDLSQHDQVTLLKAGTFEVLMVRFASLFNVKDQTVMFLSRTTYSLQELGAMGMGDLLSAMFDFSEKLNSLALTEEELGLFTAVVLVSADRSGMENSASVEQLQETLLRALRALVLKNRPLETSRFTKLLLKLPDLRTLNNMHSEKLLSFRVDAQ
DAX1 inh-2 = DAX1 (NR0B1) inhibitors, primary screen, cell-based, HEK293, Gal4-DAX1, luciferase luminescence | inhibition, % at 6.75 µM | Nuclear receptor subfamily 0 group B member 1 (Homo sapiens), P51843 | actives 0.99% (n = 340,000) | HEK293 Gal4-DAX1 luciferase reporter;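 active means inhibition above the mean over all tested compounds plus 3 SD, cut at about 4.2% in these data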;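 further: 0% = DAX1-transfected cells with DMSO and 100% = empty-vector control cells with DMSO; inhibition shows as a rise in luminescence from relieved DAX1 repression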
hcDAF-12 act = H. contortus DAF-12 nuclear receptor activators, primary screen, cell-based, luminescence, HEK293, lit1-tk-luc reporter; HEK293 hcDAF-12 lit1-tk-luc reporter; 0% DMSO, 100% Δ7-dafachronic acid; activation, % at 6.8 µM; actives 1.4% (n = 370,000); AID 652067, 2013;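 active means activation above the mean of all tested compounds plus 3 SD, cut at about 5.5% in these data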;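 further: 100% = response to 3 µM Δ7-dafachronic acid high control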
Numbers without * were called inactive; / = no result given. Only some compounds are listed: those with a hit (about 4.8% of all), similar ones and a draw of the others.

SMILES	ssDAF-12 act	hgDAF-12 ag	DAX1 inh-1	Rev-erbA mod	DAX1 inh-2	hcDAF-12 act
CCNC(=O)NC(=O)C(C)OC(=O)c1c(C)nn(Cc2ccccc2)c1Cl (configuration not stated)	-1.5	-0.9	-0.2	-4.2	6.3*	-0.7
Cc1ccccc1C(=O)NCCN1CCC2(CC1)C(=O)NCN2c1ccccc1	-0.3	1.0	1.0	1.9	/	-2.0
O=c1cc(CN2CCNCC2)nc2sccn12	-1.2	1.1	0.1	-0.1	4.9*	0.3
Cc1cc(OCC(=O)NC(Cc2ccc(Cl)cc2)C(=O)O)c2c3c(c(=O)oc2c1)CCC3 (configuration not stated)	-0.9	2.6	-0.3	3.7	5.8*	-0.3
Cc1cc(=O)n(-c2ccccc2)n1-c1ccccc1	-0.3	-1.4	0.8	-2.1	4.8*	-0.2
Nc1ccccc1	/	/	/	-5.0	/	/
COC(=O)C(O)(c1ccc(NC(=O)Oc2ccccc2)cc1)C(F)(F)F (configuration not stated)	-1.8	1.1	0.8	7.1	5.5*	-1.4
COc1ccc([C@@H]2C[C@H]3[C@@H](CN2)CON3C)cc1	-0.8	-0.4	-0.7	1.7	/	-2.5
Cc1cc(N2CCNC[C@H]2C)ccc1N1CC[C@H](O)C1	-0.8	-2.7	0.6	-5.1	/	-2.1
CN1C[C@H](O)[C@H]2C[C@@H]1c1ccccc1O2	-0.8	-2.9	0.9	2.4	/	-1.4
Fc1ccccc1CCNCc1cccc2ccccc12	-1.9	0.2	0.0	-5.4	-1.0	1.3
Cc1ccc(OCCOc2cccc(C=C3C(=O)NC(=O)NC3=O)c2)c(C)c1	1.4*	11.4*	2.5	0.6	-3.7	4.4
CC(NC(=O)OCc1ccccc1)P(=O)(Oc1ccccc1)Oc1ccccc1 (configuration not stated)	-1.6	-1.8	-0.9	12.1	/	-0.7
C=C(C=O)CC1CC(O)[C@]2(C)OC3CC4OC5C[C@]6(C)O[C@]7(C)CCC8OC9C[C@]%10(C)OC%11C(C)=CC(=O)OC%11CC%10OC9C[C@@H](C)C8OC7CC6O[C@]5(C)C/C=C\C4OC3CC2O1 (some centres not stated)	-1.9	-9.1	/	-1.4	/	-4.8
COc1ccc(OC)c(-n2c(O)c(/C=C3\C=Nc4ccccc43)c(=O)[nH]c2=O)c1	2.9*	6.7	-0.1	-5.3	1.0	3.8
O=C1NC(=O)N(Cc2ccccc2)C(=O)/C1=C/N1CCCc2ccccc21	0.0	4.0	-0.4	-1.6	2.8	5.8*
Cc1ccc(S(=O)(=O)Cc2ccc(C(=O)N3CCC4(CC3)OCCO4)o2)cc1	-0.5	0.3	0.1	-1.1	1.3	5.8*
COc1cc(C2c3cc(O)c(OC)cc3CC3C(=O)OCC32)ccc1O (configuration not stated)	-1.4	-1.6	1.1	-0.6	4.8*	-0.6
CC(NC(=O)OC1CC2CCC1(C)C2(C)C)P(=O)(Oc1ccccc1)Oc1ccccc1 (configuration not stated)	-0.1	2.5	/	-0.7	/	-0.1
CCOC(=O)CC[C@@H]1CC[C@]2(CCCN(Cc3cccnc3)C2)O1	-1.2	-0.1	-0.4	-1.5	/	3.1
CN1C2C[C@H](OC(=O)[C@H](CO)c3ccccc3)CC1[C@@H](O)C2 (some centres not stated)	/	/	/	2.1	/	/
Nc1nonc1OCCCCOc1nonc1N	3.3*	-0.8	0.0	-5.0	1.3	-1.6
O=C(c1cc2cc(F)ccc2[nH]1)N1CCC2(CC1)OCCO2	1.8*	2.9	0.7	3.1	0.5	4.3
CCN1C(=O)C(=Cc2ccc(N3CCOCC3)o2)C(=O)N(CC)C1=S	-1.1	-1.6	0.3	9.8	3.9	-0.7
CCOC(=O)/C=C(C)/C=C/CC(C)CCCC(C)C (configuration not stated)	/	/	/	-1.7	/	/
SMILES	ssDAF-12 act	hgDAF-12 ag	DAX1 inh-1	Rev-erbA mod	DAX1 inh-2	hcDAF-12 act
CN1C(=O)C(=Cc2ccccc2OCc2ccc(Cl)cc2)C(=O)N(C)C1=O	-1.1	4.3	0.6	3.3	-2.0	0.9
Nc1ccc2ccccc2c1	0.9*	0.2	1.1	2.5	0.9	5.2
CC(=O)C1=C(C)OC2=C(C(=O)CCC2)[C@@]12C(=O)N(C)c1ccccc12	-1.0	0.5	-0.6	6.7	/	-0.7
N#CC[N+]1(CCCNP2(=O)C=C(c3ccccc3)OC(c3ccccc3)=C2)CCOCC1	-1.1	-1.3	0.6	-2.7	6.2*	-1.4
CCOC(=O)[C@]12Cc3ccccc3[C@H]1N(C(C)C)C(=O)c1ccccc12	-1.1	-2.0	4.5*	-1.8	/	-0.9
Cc1c(NP(=O)(C(C)(C)C)C(C)(C)C)c(=O)n(-c2ccccc2)n1C	-0.8	-0.5	-0.6	2.0	1.4	-0.6
CN1C(=O)c2ccccc2NC(=O)C1Cc1ccccc1 (configuration not stated)	-0.4	0.4	0.3	-0.7	4.9*	-1.4
Nc1ccc2c(c1)oc1ccccc12	-0.9	11.2*	2.0	0.7	1.2	1.9
O=C1NC(=O)C(=Cc2ccc(OCCOc3ccc([N+](=O)[O-])cc3)cc2)C(=O)N1	-1.5	3.7	-1.0	-5.0	0.5	0.2
Cc1ccccc1CCNCc1cc2cccc(C)c2[nH]c1=O	1.0*	-2.3	-0.2	5.1	5.6*	3.0
Brc1ccc2c(c1)-n1nncc1CNC2	-1.0	3.0	0.5	-5.2	/	-1.9

Screening results (PubChem)
